According to PubChem BioAssay (NCATS):
“And” between values parts separate entries of the source, which are not always exact repeats. Equal entries are not always repeated. Results filed as inconclusive are left out. The source made the active and inactive calls. Unless noted, the call rests on the fitted dose curve; in most records, active means well fitted curve in the direction sought with a large enough effect; inconclusive means small, poorly fitted or top-dose-only effect, or another doubt; inactive means no such curve, though single readings can be large; an effect the other way counts as inactive or inconclusive.

Legend:
[1] = Cell Viability - SH-SY5Y (AID 544); conditions: SH-SY5Y neuroblastoma cell viability; viability change, negative = cytotoxic: at 92.2 µM (top of the series); further: nearly all actives have a fitted effect of over 55% in size; further: potency means the concentration at half of the fitted maximal effect;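 on viability change, negative = cytotoxic: 0% = DMSO alone and -100% = 100 µM tamoxifen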
How it was run: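 Human neuroblastoma SH-SY5Y cells (1500/well) in complete medium were exposed to compounds for 40 hr at 37 °C; intracellular ATP was then quantified by CellTiter-Glo luminescence after 20 min at room temperature. AC50 came from Hill-equation concentration-response fits.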

[2] = Cell Viability - Renal Proximal Tubule (AID 545); conditions: renal proximal tubule cells viability, primary cells of rat origin; activity change, negative = cytotoxicity: at 91.7 µM (top of the series); further: nearly all actives have a fitted effect of over 40% in size; further: potency means the concentration at half of the fitted maximal effect;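 on activity change, negative = cytotoxicity: 0% = DMSO only and -100% = 100 µM tamoxifen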
How it was run: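 Luminescent ATP signal (CellTiter-Glo) served as the viability read-out after 40 hr compound exposure of freshly isolated rat proximal tubule cells at 37 °C. Concentration-dependent ATP loss was fitted with the Hill equation to give AC50.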

[3] = Cell Viability - LYMP2-001 (AID 921); further: nearly all actives have a fitted effect of over 70% in size; further: potency means the concentration at half of the fitted maximal effect
How it was run: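 Steps: seed 2500 lymphoblastoid cells/well; 5 hr, 37 C; add compound; 24 hr, 37 C; CellTiter-Glo reagent, 30 min room temperature; read luminescence. Concentration-response modeled by Hill equation for AC50.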

[4] = MultiTox-Fluor Cytotoxicity Assay - LYMP1-001 - Live Cells (AID 947); further: potency means the concentration at half of the fitted maximal effect;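 on activity change, negative = cytotoxicity: 0% = DMSO only and full inhibition = tetraoctylammonium bromide control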
[5] = Cell Viability - LYMP2-005 (AID 967); further: potency means the concentration at half of the fitted maximal effect
How it was run: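 Acute cytotoxicity is scored as a concentration-dependent drop in intracellular ATP in human lymphoblastoid LYMP2-005 cells after 24 h compound treatment. ATP is quantified by luciferase luminescence, and AC50 is derived by Hill-equation modelling.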

[6] = Cell Viability - LYMP2-017 (AID 972); further: nearly all actives have a fitted effect of over 55% in size; further: potency means the concentration at half of the fitted maximal effect; on activity change, negative = cytotoxicity: on the % scale 0 is the no-effect control and ±100 the full control effect
How it was run: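 Human lymphoblastoid cells (2500/well) were seeded in complete medium, held 5 hr at 37 C, then exposed to compounds for 24 hr at 37 C. Intracellular ATP was read by CellTiter-Glo luminescence after 30 min at room temperature, with AC50 values from Hill-equation fits.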

[7] = Cell Viability - LYMP2-019 (AID 973); further: nearly all actives have a fitted effect of over 55% in size; further: potency means the concentration at half of the fitted maximal effect;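 on activity change, negative = cytotoxicity: 0% = DMSO alone and full effect = 92 µM tetraoctylammonium bromide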
How it was run: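 Human lymphoblastoid cells were seeded at 2500 cells/well, preincubated 5 hr at 37 C, then exposed to compounds for 24 hr at 37 C in complete medium. Intracellular ATP was measured by CellTiter-Glo luminescence; AC50 from Hill fits.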

[8] = Cell Viability - LYMP2-021 (AID 974);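 further: compound exposure lasts 24 hours at 37 °C; nearly all actives have a fitted effect of over 55% in size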; further: potency means the concentration at half of the fitted maximal effect; on activity change, negative = cytotoxicity: on the % scale 0 is the no-effect control and ±100 the full control effect
How it was run: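 Human lymphoblastoid cells (2500/well) were preincubated 5 hr at 37 C, then exposed to compounds for 24 hr at 37 C in complete medium. Intracellular ATP was read by CellTiter-Glo luminescence; AC50 came from Hill-equation fits of concentration-response data.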

[9] = Cell Viability - LYMP2-006 (AID 978); further: nearly all actives have a fitted effect of over 60% in size; further: potency means the concentration at half of the fitted maximal effect; on activity change, negative = cytotoxicity: on the % scale 0 is the no-effect control and ±100 the full control effect
How it was run: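 Cells are seeded at 2500 per well and rested 5 hr at 37 C. Compounds are added across a concentration series for 24 hr at 37 C, after which ATP is quantified by luciferase luminescence.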

[10] = Cell Viability - LYMP2-010 (AID 981); further: nearly all actives have a fitted effect of over 55% in size; further: potency means the concentration at half of the fitted maximal effect
How it was run: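 Human lymphoblastoid LYMP2-010 cells (2500/well) were preincubated 5 hr at 37 C, then exposed to compounds for 24 hr at 37 C in complete medium. Intracellular ATP was measured by CellTiter-Glo luminescence after 30 min at room temperature; AC50 from Hill-fitted concentration-response.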

[11] = Cell Viability - LYMP2-012 (AID 982); further: potency means the concentration at half of the fitted maximal effect;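 on activity change, negative = cytotoxicity: 0% = DMSO only and full loss = 92 µM tetraoctylammonium bromide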
[12] = Cell Viability - LYMP2-024 (AID 988); further: nearly all actives have a fitted effect of over 60% in size; further: potency means the concentration at half of the fitted maximal effect;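 on activity change, negative = cytotoxicity: plate controls were DMSO only for no effect and 92 µM tetraoctylammonium bromide for full effect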
How it was run: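 Human lymphoblastoid cells (2500/well) in complete medium were preincubated 5 hr at 37 C, then exposed to compounds for 24 hr at 37 C. Intracellular ATP was read by CellTiter-Glo luminescence; AC50 from Hill-equation fits of concentration-response data.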

[13] = target: Glucocorticoid receptor (Homo sapiens) (UniProt P04150); assay: qHTS assay for small molecule agonists of glucocorticoid receptor signaling (AID 588532; active means well fitted curve in the direction sought with a large enough effect in the signal ratio, with a control signal flat; the % refers to the signal ratio;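 further: 100% = dexamethasone at 0.1 µM and 0% = DMSO only wells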); conditions: HeLa MMTV-bla, beta-lactamase ratio, agonist, 18 h; stronger effect = higher value; percent of dexamethasone control, DMSO zero
Glucocorticoid receptor (Homo sapiens), sequence (P04150 whole entry, looked up): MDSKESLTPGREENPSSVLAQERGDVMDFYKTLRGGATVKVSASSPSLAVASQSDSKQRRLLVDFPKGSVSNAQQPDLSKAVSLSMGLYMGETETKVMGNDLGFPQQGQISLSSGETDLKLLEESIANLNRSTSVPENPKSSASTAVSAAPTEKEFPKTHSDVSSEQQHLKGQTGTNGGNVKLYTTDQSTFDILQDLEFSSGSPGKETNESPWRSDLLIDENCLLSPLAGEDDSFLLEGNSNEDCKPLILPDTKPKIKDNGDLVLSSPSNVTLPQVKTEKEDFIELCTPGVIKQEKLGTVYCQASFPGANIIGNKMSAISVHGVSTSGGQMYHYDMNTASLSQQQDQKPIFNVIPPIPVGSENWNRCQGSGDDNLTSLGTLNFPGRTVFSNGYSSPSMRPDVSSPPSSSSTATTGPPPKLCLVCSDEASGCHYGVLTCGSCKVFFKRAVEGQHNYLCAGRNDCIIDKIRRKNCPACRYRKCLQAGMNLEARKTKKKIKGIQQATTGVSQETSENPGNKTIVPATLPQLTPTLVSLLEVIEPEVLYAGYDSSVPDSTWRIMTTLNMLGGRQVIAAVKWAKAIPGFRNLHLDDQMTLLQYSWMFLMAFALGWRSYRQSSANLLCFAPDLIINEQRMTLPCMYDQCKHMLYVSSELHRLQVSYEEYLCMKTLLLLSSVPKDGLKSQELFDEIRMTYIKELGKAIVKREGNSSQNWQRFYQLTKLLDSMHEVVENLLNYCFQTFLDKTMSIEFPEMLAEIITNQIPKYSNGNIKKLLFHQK
How it was run: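 Stimulation of a glucocorticoid response element-driven beta-lactamase gene was measured in HeLa cells. Responses were scaled between DMSO basal and 0.1 uM dexamethasone, then fitted for half-maximal stimulation.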

[14] = qHTS assay for small molecule agonists of retinoid X receptor alpha signaling (AID 588544; calls by dose curve;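 on activation: 0% = DMSO basal wells and 100% = reference agonist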); conditions: HEK293T RXRa-UAS-bla, beta-lactamase reporter, 18 h; 530 nm emission
[15] = target: Retinoic acid receptor RXR-alpha (Homo sapiens) (UniProt P19793); assay: as above
Retinoic acid receptor RXR-alpha (Homo sapiens), sequence (P19793 whole entry, looked up): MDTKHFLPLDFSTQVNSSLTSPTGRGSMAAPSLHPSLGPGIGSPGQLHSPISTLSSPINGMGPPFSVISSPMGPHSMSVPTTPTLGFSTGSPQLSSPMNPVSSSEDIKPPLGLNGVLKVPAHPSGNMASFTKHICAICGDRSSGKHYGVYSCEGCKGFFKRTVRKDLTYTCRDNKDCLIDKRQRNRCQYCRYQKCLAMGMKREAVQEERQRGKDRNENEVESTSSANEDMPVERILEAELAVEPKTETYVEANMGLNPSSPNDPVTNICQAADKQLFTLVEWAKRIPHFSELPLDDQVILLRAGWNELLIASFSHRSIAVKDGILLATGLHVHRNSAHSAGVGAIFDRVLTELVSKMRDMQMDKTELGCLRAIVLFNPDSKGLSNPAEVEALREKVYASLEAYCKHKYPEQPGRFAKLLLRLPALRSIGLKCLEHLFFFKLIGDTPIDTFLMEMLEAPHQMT

[16] = target: Thyroid hormone receptor beta (Homo sapiens) (UniProt P10828); assay: qHTS assay for small molecule agonists of thyroid hormone receptor beta signaling (AID 588545; calls by dose curve;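 further: 0% = DMSO only and 100% = 10 nM T3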)
Thyroid hormone receptor beta (Homo sapiens), sequence (P10828 whole entry, looked up): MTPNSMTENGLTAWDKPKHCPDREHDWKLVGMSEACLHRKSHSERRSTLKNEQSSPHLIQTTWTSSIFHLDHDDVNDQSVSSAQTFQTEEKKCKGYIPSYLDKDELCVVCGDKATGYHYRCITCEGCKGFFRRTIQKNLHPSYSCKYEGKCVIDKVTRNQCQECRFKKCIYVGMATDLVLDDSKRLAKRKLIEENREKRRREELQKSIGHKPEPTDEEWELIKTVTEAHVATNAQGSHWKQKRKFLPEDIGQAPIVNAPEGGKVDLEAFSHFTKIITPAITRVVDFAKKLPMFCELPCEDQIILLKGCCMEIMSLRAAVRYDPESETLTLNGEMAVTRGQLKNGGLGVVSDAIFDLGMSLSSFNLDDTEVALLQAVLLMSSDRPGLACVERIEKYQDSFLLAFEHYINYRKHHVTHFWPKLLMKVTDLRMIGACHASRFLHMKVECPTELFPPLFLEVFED
How it was run: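 Compounds were tested as agonists in TR-UAS-bla-GripTite HEK 293 cells. After 18 hrs at 37 C, CCF4 substrate was added and fluorescence read after 2 hrs at room temperature.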

[17] = qHTS assay for small molecule activators of the p53 signaling pathway (AID 651743; active means well fitted activation curve with a large enough effect in the signal ratio, not every such curve was filed as active; the % refers to the signal ratio; further: % of control where 0% means no effect); conditions: HCT-116 p53RE-bla, beta-lactamase FRET ratio, 16 h; activation: stronger effect = higher value
How it was run: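 p53RE-bla HCT-116 cells with a stably integrated beta-lactamase reporter under p53 response elements were plated, rested 5 hours at 37 C/5% CO2, then exposed to compounds in DMSO for 16 hours at 37 C. LiveBLAzer B/G FRET substrate was read after 2 hours at room temperature.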

[18] = qHTS assay for small molecule agonists of the antioxidant response element (ARE) signaling pathway measured by Nrf2-dependant transcriptional activity (AID 720636; active means well fitted curve in the direction sought with a large enough effect in the repeat runs; an effect the other way counts as inactive or inconclusive; further: potency means the concentration at half of the fitted maximal effect; on activation: % of control where 0% means no effect)
How it was run: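 ARE-luc HepG2 cells carrying an Nrf2-responsive luciferase reporter, in medium with 1% dialyzed FBS, exposed to compound for 16 hr at 37 C, 5% CO2. Luminescence read 30 min after ONE-Glo addition.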

[19] = qHTS assay for small molecule disruptors of the mitochondrial membrane potential - 1 hr assay (AID 651754; calls by dose curve; further: nearly all actives have a fitted effect of over 35% in size; further: potency means the concentration at half of the fitted maximal effect)
How it was run: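 HepG2 cells, attached overnight at 37C, were exposed to compound or DMSO vehicle for 1 hr at 37C, 5% CO2, then stained with Mito-MPS dye for 30 min. Red aggregate versus green monomer fluorescence reports membrane potential.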

[20] = qHTS assay for small molecule disruptors of the mitochondrial membrane potential - 5 hr assay (AID 651755; calls by dose curve; further: nearly all actives have a fitted effect of over 40% in size; further: potency means the concentration at half of the fitted maximal effect)
How it was run: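 HepG2 cells, attached overnight at 37C, were exposed to compound or DMSO for 5 hr at 37C, 5% CO2. Mito-MPS dye was then added for 30 min, and fluorescence read at 490/535 nm (monomers) and 540/590 nm (aggregates).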

OC1CCCCC1
inactive: Potency [1] | Potency [2] | Potency [3] | Potency [4] | Potency [5] | Potency [6] | Potency [7] | Potency [8] | Potency [9] | Potency [10] | Potency [11] | Potency [12] | activation [13] -3.35% | Potency [15] | Potency [16] | activation [17] -2.93% | Potency [18]
-4.1%: max response [14]

O=[N+]([O-])c1cc(N(CCO)CCO)ccc1NCCO
7.09% and -3.73%: max response [14]
inactive: Potency [3] | Potency [4] | Potency [5] | Potency [10] | Potency [11] | Potency [12] | Potency [15] | Potency [16] | activation [17] -5.39% and -4.71% | Potency [19] | Potency [18]

Oc1cc(Cl)cc(Cl)c1Cl
inactive: Potency [2] | Potency [3] | Potency [4] | Potency [5] | Potency [6] | Potency [7] | Potency [9] | Potency [10] | Potency [11] | Potency [15] | Potency [16] | Potency [18]
0.211%: max response [14]

CC/C=C/C/C=C/C/C=C/CCCCCCCC(=O)OCC
active: Potency [5] 31.6 µM | Potency [6] 31.6 µM | Potency [7] 39.8 µM | Potency [8] 50.1 µM | Potency [9] 50.1 µM | Potency [10] 25.1 µM | Potency [11] 39.8 µM | Potency [12] 25.1 µM | Potency [18] 66.8 µM
inactive: Potency [2] | Potency [4] | activation [13] -2.85% | Potency [16] | Potency [19] | Potency [20]

C=C1CC[C@H](O)C/C1=C/C=C1\CCC[C@]2(C)[C@@H]([C@H](C)CCCC(C)C)CC[C@@H]12
inactive: activation [13] -3.67% | Potency [16] | Potency [19] | Potency [20]
active: Potency [1] 31.6 µM | activity change, negative = cytotoxicity [2] -97.9% | Potency [3] 39.8 µM | Potency [5] 39.8 µM | Potency [6] 50.1 µM | Potency [7] 39.8 µM | Potency [8] 39.8 µM | Potency [10] 39.8 µM | Potency [11] 50.1 µM | Potency [12] 39.8 µM

Cc1cc(-c2ccc(N=Nc3cc(S(=O)(=O)O)c4ccccc4c3N)c(C)c2)ccc1N=Nc1cc(S(=O)(=O)O)c2ccccc2c1N
active: Potency [1] 31.6 µM
-22%: max response [14]
inactive: Potency [4] | Potency [7] | Potency [15] | Potency [16] | Potency [18]

O=C=Nc1ccc(Cl)c(Cl)c1
inactive: Potency [5] | activation [13] 5.86% | Potency [18]
active: Potency [19] 4.22 µM | Potency [20] 5.96 µM

CC1=C(/C=C/C(C)=C/C=C/C(C)=C/C=O)C(C)(C)CCC1
inactive: Potency [16] | Potency [19] | Potency [20]
active: Potency [1] 25.1 µM | Potency [2] 15.8 µM | Potency [3] 39.8 µM | Potency [5] 39.8 µM | Potency [6] 39.8 µM | Potency [7] 50.1 µM | Potency [8] 50.1 µM | Potency [9] 63.1 µM | Potency [10] 31.6 µM | Potency [11] 50.1 µM | Potency [12] 39.8 µM

C1CCCNCC1
inactive: Potency [1] | Potency [2] | Potency [3] | Potency [4] | Potency [5] | Potency [6] | Potency [7] | Potency [8] | Potency [9] | Potency [10] | Potency [11] | Potency [12] | activation [13] 8.29% | Potency [15] | Potency [16] | Potency [20] | Potency [18]
-9.69%: max response [14]

Oc1cc2c(cc1O)[C@H]1c3ccc(O)c(O)c3OC[C@@]1(O)C2
5.74%: max response [14]
inactive: activation [13] 0.204% | Potency [15] | Potency [16] | Potency [19] | Potency [20]
active: viability change, negative = cytotoxic [1] -82.8% | Potency [4] 50.1 µM | Potency [6] 31.6 µM | Potency [7] 39.8 µM | Potency [8] 31.6 µM | Potency [9] 39.8 µM | Potency [10] 39.8 µM | Potency [11] 25.1 µM | Potency [12] 25.1 µM

CN(C)c1ccc(C(=N)c2ccc(N(C)C)cc2)cc1
active: Potency [1] 10 µM | Potency [3] 31.6 µM | Potency [11] 39.8 µM | Potency [12] 39.8 µM
inactive: Potency [5] | activation [13] 2.53% | Potency [16] | activation [17] 11.1%

O=C(O)c1cc(N=Nc2ccc([N+](=O)[O-])cc2)ccc1O
active: Potency [19] 37.6 µM
inactive: Potency [1] | Potency [4] | Potency [5] | Potency [6] | Potency [9] | Potency [10] | activation [13] -18.2% | activation [17] -5.24%
